The results in this text go back to PubChem BioAssay (Tox21).

Test [1] deals with Peroxisome proliferator-activated receptor delta (Homo sapiens) (UniProt Q03181). Description: qHTS assay to identify small molecule agonists of the peroxisome proliferator-activated receptor delta (PPARd) signaling pathway (AID 743212). In a few lines: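 A PPARd-bla HEK293H line with beta-lactamase under an Upstream Activator Sequence is treated with compounds at 37 C. Substrate loading for 2 h at room temperature precedes the fluorescence measurement.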
(Quantitative high-throughput screening tests each substance at several concentrations.)

Test [2] is described as follows: qHTS assay to identify small molecule antagonists of the peroxisome proliferator-activated receptor delta (PPARd) signaling pathway - cell viability counter screen (AID 743213; active = well fitted curve in the direction sought with a large enough effect in the repeat runs; an effect the other way counts as inactive or inconclusive; also: nearly all actives have a fitted effect of over 50% in size). The gist of the method: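 Viability counter-screen, qHTS format: PPARd-bla HEK293H, L165041 300 nM final, 17 h compound exposure at 37 C, CellTiter-Glo luminescence after 30 min RT.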
For test [3], the target named is Peroxisome proliferator-activated receptor delta (Homo sapiens) (UniProt Q03181). Nature of the test: qHTS assay to identify small molecule antagonists of the peroxisome proliferator-activated receptor delta (PPARd) signaling pathway (AID 743215; active = well fitted inhibition curve with a large enough effect in the signal ratio in the repeat runs, not every such curve was filed as active; the % refers to the signal ratio;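 also: cells stimulated with agonist L165041 at 300 nM final during compound exposure; series mostly up to about 62 µM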). In a few lines: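 Inhibition of L165041-driven (300 nM final) PPARd signaling is scored in HEK293H UAS-bla cells. Exposure lasts 17 h at 37 C; beta-lactamase activity is then read by FRET substrate fluorescence after 2 h at room temperature.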

The nature of test [4]: qHTS assay to identify small molecule antagonists of the farnesoid-X-receptor (FXR) signaling pathway - cell viability counter screen (AID 743221; active = well fitted cell-killing curve with a large enough effect in the repeat runs, not every such curve was filed as active; also: nearly all actives have a fitted effect of over 50% in size). The gist of the method:
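Cytotoxicity counter screen run in the FXR-bla reporter wells: HEK 293T cells exposed to compound with 50 uM (final) chenodeoxycholic acid for 16 h, 37 C, then viability measured by CellTiter-Glo luminescence after 30 min, room temperature.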

The target of test [5] is Vitamin D3 receptor (Homo sapiens) (UniProt P11473). Nature of the test: qHTS assay to identify small molecule agonists of the vitamin D receptor (VDR) signaling pathway (AID 743222). In a few lines: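 Quantitative HTS agonist-mode screen: compounds in DMSO were pin-transferred onto VDR-bla cells and incubated 16 h at 37C, 5% CO2. Reporter activity was detected with LiveBLAzer B/G FRET substrate after 2 h at room temperature.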

A short description of test [6]: qHTS assay to identify small molecule agonists of the vitamin D receptor (VDR) signaling pathway - cell viability counter screen (AID 743224; active = well fitted curve in the direction sought with a large enough effect in the repeat runs; an effect the other way counts as inactive or inconclusive; also: nearly all actives have a fitted effect of over 50% in size; also: potency is read from the fitted curve at half-maximal effect). The gist of the method: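 Viability is measured in the same wells as the VDR-bla reporter assay: after 16 h compound treatment and 2 h substrate loading, CellTiter-Glo is added and luminescence read 30 min later.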
Test [7] in a line: qHTS assay to identify small molecule antagonists of the vitamin D receptor (VDR) signaling pathway - cell viability counter screen (AID 743225; active = well fitted curve in the direction sought with a large enough effect in the repeat runs; an effect the other way counts as inactive or inconclusive; also: nearly all actives have a fitted effect of over 50% in size). In a few lines:
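Cytotoxicity counter screen read by CellTiter-Glo luminescence (30 min, room temperature) in the same wells as the VDR-bla antagonist readout. HEK 293T VDR-UAS-bla cells had 16 h at 37C with compound and 3 nM (final) 1-alpha,25-dihydroxyvitamin D3, then 2 h with FRET substrate.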

Test [8] is described as follows: qHTS assay to identify small molecule agonists of the NFkB signaling pathway (AID 1159509; active = well fitted curve in the direction sought with a large enough effect in the signal ratio in the repeat runs, not every such curve was filed as active; the % refers to the signal ratio; also: series mostly up to about 61 µM). In a few lines: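 NFkB-bla ME-180 cells carry a beta-lactamase reporter under an NF-kB response element. They were plated overnight, then exposed to compounds for 5 h at 37 C. Read-out is LiveBLAzer FRET after 1.5 hr at room temperature (405 nm excitation; 460/530 nm emission).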

Test [9] can be described thus: qHTS assay to identify small molecule agonists of the NFkB signaling pathway - cell viability counter screen (AID 1159515). Also: series mostly up to about 61 µM; nearly all actives have a fitted effect of over 55% in size. The gist of the method: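 Multiplexed viability readout: after the 5 hr compound exposure and 1.5 hr FRET substrate step, CellTiter-Glo reagent went into the same NFkB-bla ME-180 wells; ATP luminescence was measured after 30 min at room temperature.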

A short description of test [10]: qHTS assay to identify small molecule agonists of the endoplasmic reticulum stress response signaling pathway (AID 1159516; active = well fitted activation curve with a large enough effect in the signal ratio in the repeat runs, not every such curve was filed as active; the % refers to the signal ratio). In a few lines:
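Tox21 10K library screened in quantitative HTS format on ESRE-bla HeLa cells, a beta-lactamase reporter under ER stress response element control; 5 hr treatment, FRET read.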

Test [11] can be described thus: qHTS assay to identify small molecule antagonists of the retinoid-related orphan receptor gamma (ROR-gamma) signaling pathway - cell viability counter screen (AID 1159520; active = well fitted curve in the direction sought with a large enough effect in the repeat runs; an effect the other way counts as inactive or inconclusive; also: nearly all actives have a fitted effect of over 50% in size). The gist of the method: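 Tet-on ROR gamma CHO cells (1,000/well) were plated 4 hr, given compounds in DMSO for 2 hr at 37 C, then induced with 1 uM final doxycycline for 16 hr. Viability was read as ATP by CellTiter-Glo luminescence after 30 min.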

Test [12] addresses Nuclear receptor ROR-gamma (Homo sapiens) (UniProt P51449). Nature of the test: qHTS assay to identify small molecule antagonists of the retinoid-related orphan receptor gamma (ROR-gamma) signaling pathway (AID 1159521; active = well fitted curve in the direction sought with a large enough effect in the repeat runs; an effect the other way counts as inactive or inconclusive). The gist of the method:
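Antagonist read-out: drop in luminescence (ONE-Glo) from an RORE-LUC reporter in CHO cells with doxycycline-inducible ROR-gamma; 2 hr compound pretreatment, 1 uM doxycycline, 16 hr incubation at 37 C.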

Test [13] can be described thus: qHTS assay to identify small molecule agonists of the AP-1 signaling pathway - cell viability counter screen (AID 1159525). Also: nearly all actives have a fitted effect of over 55% in size. In a few lines: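 ME-180 AP-1-bla, 2500 cells/well, Opti-MEM + 0.5% dialyzed FBS; overnight 37 °C; cpd 15-pt titration, 5 h 37 °C; CellTiter-Glo 30 min RT; luminescence read; normalised to TOAB and DMSO controls.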
Test [14] in a line: qHTS assay to identify small molecule agonists of the AP-1 signaling pathway (AID 1159526).
Test [15] has as its target Retinoic acid receptor RXR-alpha (Homo sapiens) (UniProt P19793). Description: qHTS assay to identify small molecule agonists of the RXR signaling pathway (AID 1159527). Also: nearly all actives have a fitted effect of over 35% in size. The gist of the method: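 Agonist-mode beta-lactamase reporter assay: HEK 293T RXR-alpha-UAS-bla cells treated 16 hr at 37 C with compounds, 9-cis retinoic acid as positive control. LiveBLAzer FRET substrate, 405 nm excitation, 460/530 nm emission.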

Test [16] in a line: qHTS assay to identify small molecule agonists of the endoplasmic reticulum stress response signaling pathway - cell viability counter screen (AID 1159517). In a few lines:
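CellTiter-Glo was added to wells already read for beta-lactamase FRET, and luminescence was recorded 30 min later. Cells: ESRE-bla HeLa, 1,500 per well, compound exposure 5 hr at 37 C.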

For test [17], the target named is Bile acid receptor (Homo sapiens) (UniProt Q96RI1). Description: qHTS assay to identify small molecule agonists of the farnesoid-X-receptor (FXR) signaling pathway (AID 743220; active = well fitted activation curve with a large enough effect in the signal ratio in the repeat runs, not every such curve was filed as active; the % refers to the signal ratio; also: potency is read from the fitted curve at half-maximal effect). In a few lines: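 Beta-lactamase reporter under UAS control in GeneBLAzer FXR HEK 293T cells (5000/well) measured with LiveBLAzer FRET substrate after 2 h at room temperature. Compound exposure lasted 16 h at 37C.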

Test [18] can be described thus: qHTS assay to identify small molecule agonists of the farnesoid-X-receptor (FXR) signaling pathway - cell viability counter screen (AID 743218; active = well fitted curve in the direction sought with a large enough effect in the repeat runs; an effect the other way counts as inactive or inconclusive; also: nearly all actives have a fitted effect of over 45% in size). The gist of the method: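 Cytotoxicity counter-screen run in parallel, same wells: FXR-UAS-bla HEK 293T cells dosed 16 h at 37 C, viability read by CellTiter-Glo luminescence after 30 min at room temperature.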
Test [19] deals with Vitamin D3 receptor (Homo sapiens) (UniProt P11473). Description: qHTS assay to identify small molecule antagonists of the vitamin D receptor (VDR) signaling pathway (AID 743223; active = well fitted inhibition curve with a large enough effect in the signal ratio in the repeat runs, not every such curve was filed as active; the % refers to the signal ratio). In a few lines:
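Antagonist mode: compound added to VDR-bla cells alongside agonist 1alpha,25-dihydroxyvitamin D3 (3 nM final), incubation 16 h at 37C. Read-out is LiveBLAzer FRET fluorescence, 2 h at room temperature.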

Test [20] addresses Bile acid receptor (Homo sapiens) (UniProt Q96RI1). Nature of the test: qHTS assay to identify small molecule antagonists of the farnesoid-X-receptor (FXR) signaling pathway (AID 743217; active = well fitted inhibition curve with a large enough effect in the signal ratio in the repeat runs, not every such curve was filed as active; the % refers to the signal ratio). In a few lines: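 Antagonist mode against 50 uM (final) chenodeoxycholic acid stimulation in FXR-bla HEK 293T cells, 16 h at 37 °C. Inhibition detected as reduced beta-lactamase activity via LiveBLAzer B/G FRET fluorescence after 2 h at room temperature.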

Results filed as inconclusive are left out. Unmarked numbers belong to inactive results. Activity calls are given as the source filed them. Unless noted, calls follow the shape of the full dose curve.

Retinoic acid receptor RXR-alpha (Homo sapiens), sequence (P19793 whole entry, looked up): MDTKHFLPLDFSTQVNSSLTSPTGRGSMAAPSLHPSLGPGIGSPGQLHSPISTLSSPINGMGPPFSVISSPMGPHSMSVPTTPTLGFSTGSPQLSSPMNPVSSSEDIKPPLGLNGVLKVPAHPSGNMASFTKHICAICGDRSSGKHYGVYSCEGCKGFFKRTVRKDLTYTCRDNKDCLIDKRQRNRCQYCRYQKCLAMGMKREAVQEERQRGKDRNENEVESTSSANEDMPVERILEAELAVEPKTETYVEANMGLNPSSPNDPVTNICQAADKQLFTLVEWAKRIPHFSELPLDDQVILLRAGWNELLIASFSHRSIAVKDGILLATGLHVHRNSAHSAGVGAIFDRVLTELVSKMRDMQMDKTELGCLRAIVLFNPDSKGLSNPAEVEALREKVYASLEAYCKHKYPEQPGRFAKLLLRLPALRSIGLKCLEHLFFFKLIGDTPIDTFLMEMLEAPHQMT
Bile acid receptor (Homo sapiens), sequence (Q96RI1 whole entry, looked up): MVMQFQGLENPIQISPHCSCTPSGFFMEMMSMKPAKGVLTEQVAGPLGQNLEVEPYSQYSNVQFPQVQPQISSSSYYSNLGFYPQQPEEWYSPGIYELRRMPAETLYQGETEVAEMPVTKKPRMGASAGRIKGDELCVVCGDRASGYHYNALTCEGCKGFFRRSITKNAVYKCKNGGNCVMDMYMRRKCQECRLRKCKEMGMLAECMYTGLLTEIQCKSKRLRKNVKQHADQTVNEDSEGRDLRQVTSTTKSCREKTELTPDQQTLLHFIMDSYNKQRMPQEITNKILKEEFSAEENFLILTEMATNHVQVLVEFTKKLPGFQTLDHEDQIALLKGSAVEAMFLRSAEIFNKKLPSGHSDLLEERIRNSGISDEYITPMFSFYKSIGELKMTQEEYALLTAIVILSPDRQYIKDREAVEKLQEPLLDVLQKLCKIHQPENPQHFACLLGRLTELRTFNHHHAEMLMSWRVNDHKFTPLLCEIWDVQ
Vitamin D3 receptor (Homo sapiens), sequence (P11473 whole entry, looked up): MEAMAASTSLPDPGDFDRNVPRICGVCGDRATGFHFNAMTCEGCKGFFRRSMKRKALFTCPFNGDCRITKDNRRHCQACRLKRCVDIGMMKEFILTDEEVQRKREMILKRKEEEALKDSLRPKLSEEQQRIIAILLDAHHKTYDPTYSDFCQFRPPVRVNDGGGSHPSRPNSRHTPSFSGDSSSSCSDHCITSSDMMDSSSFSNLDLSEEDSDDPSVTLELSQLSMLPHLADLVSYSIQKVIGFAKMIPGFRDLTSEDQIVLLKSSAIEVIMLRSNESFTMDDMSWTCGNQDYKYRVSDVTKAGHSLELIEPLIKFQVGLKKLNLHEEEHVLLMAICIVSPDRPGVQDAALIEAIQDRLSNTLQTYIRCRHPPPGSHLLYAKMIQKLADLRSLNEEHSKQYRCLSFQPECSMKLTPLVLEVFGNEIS
Peroxisome proliferator-activated receptor delta (Homo sapiens), sequence (Q03181 whole entry, looked up): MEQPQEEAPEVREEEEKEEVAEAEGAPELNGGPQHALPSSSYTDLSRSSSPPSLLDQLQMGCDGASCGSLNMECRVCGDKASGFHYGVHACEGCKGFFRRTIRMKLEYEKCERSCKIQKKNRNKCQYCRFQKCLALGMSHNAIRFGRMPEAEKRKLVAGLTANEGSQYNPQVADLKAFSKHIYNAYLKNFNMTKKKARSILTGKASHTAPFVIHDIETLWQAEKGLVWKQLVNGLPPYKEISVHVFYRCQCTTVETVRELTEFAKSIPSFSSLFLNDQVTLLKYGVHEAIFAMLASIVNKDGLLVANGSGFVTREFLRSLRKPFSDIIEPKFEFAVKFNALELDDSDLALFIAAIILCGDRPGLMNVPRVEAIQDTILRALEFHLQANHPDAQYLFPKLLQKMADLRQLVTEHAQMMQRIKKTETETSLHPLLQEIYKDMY

Turning to `O=C(/C=C/c1ccccc1)OCCCc1ccccc1`, the Potency result in test [1], in test [2], in test [3], in test [4], in [6] and in [7] was “inactive” each time. For the same compound, the Potency entry in test [11], in [12] and in test [15] was “inactive” each time. In addition, the result in test [5], in test [8], in test [9], in test [10], in [13] and in test [14] was inactive.
Take `CC(=N\O)/C(C)=N/O`: the Potency entry in [2], in test [6] and in [15] was “inactive” in each case. In addition, the compound was classed as inactive in test [5], in test [8], in test [9], in test [10], in [16] and in test [13]. The compound was classed as inactive in test [14].
For the compound `CSc1ccc(Oc2ccc(S(N)(=O)=O)cc2CN(C)C)cc1C`, the Potency entry in test [2] and in test [17] was “inactive” in each case. For the same compound, the call in [5], in test [8], in [9], in test [10], in test [16] and in test [13] was inactive. Moreover, the result in test [14] was inactive.
`CCCCCCCCCCCC(=O)[O][Sn]([CH2]CCC)([CH2]CCC)[O]C(=O)CCCCCCCCCCC`: the Potency in [6] was 23.7 µM (active). Also, the Potency entry in test [7] was “inactive”. Besides, the compound was classed as inactive in test [8], in [9], in test [10], in test [16], in [13] and in test [14].
Take `OC/C(Br)=C(\Br)CO`: the Potency result in test [1], in test [2], in test [3], in test [18], in test [4] and in test [6] was “inactive” throughout. Besides, the Potency result in [7], in test [11], in [12] and in [15] was “inactive” in each case. Moreover, the compound was called inactive in [5], in test [8], in test [9], in test [10], in [13] and in test [14].
`COCCOC(=O)C1=C(C)NC(C)=C(C(=O)OC/C=C/c2ccccc2)C1c1cccc([N+](=O)[O-])c1` (centres undefined): the Potency entry in test [2], in [3], in [18], in test [4], in [6] and in test [7] was “inactive” in each case. Besides, in test [17], the Potency is 9.44 µM (active). The call in test [19], in test [8], in test [9], in test [10], in test [16] and in test [13] was inactive.
As to `COc1ccc([C@@H]2Sc3ccccc3NC(=O)[C@@H]2O)cc1`, the Potency result in test [1], in [3], in test [18], in [4], in [6] and in test [7] was “inactive” in each case. Further, the call in test [5], in test [8], in test [9], in [10], in [16] and in test [13] was inactive. Moreover, the compound was classed as inactive in [14].
For the compound `CCCCCC=CCC=CCCCCCCCC(=O)OCC`, the Potency entry in [3], in test [20], in [18], in test [17], in test [4] and in [7] was “inactive” in each case. In addition, the call in test [5], in test [19], in test [8], in [9], in test [10] and in [16] was inactive. For the same compound, the result in [13] and in test [14] was inactive. In addition, the Potency in [6] was 29.8 µM (active).
Consider `CCc1cccc(N(C)C(N)=Nc2cccc3ccccc23)c1`, for which the Potency result in test [2], in [18], in [4], in test [7] and in [15] was “inactive” throughout. For the same compound, the compound was classed as inactive in [5], in test [19], in test [8], in test [9], in [10] and in [16]. In addition, in test [13], the compound was classed as inactive.
On to `CCC(C)(O)CCC=C(C)C` (centres undefined), for which the Potency result in [2], in test [3], in [4], in test [6], in test [7] and in [15] was “inactive” each time. Also, the call in test [5], in test [8], in test [9], in [10], in test [16] and in test [13] was inactive. Also, the compound was called inactive in test [14].
